Reference: PubChem BioAssay (Tox21)
“And” between values parts separate entries of the source, which are not always exact repeats. Equal entries are not always repeated. Results filed as inconclusive are left out. Entries that show only a call come without a potency. The source holds several records for some structures; these can differ, active in one and inactive in another. The source made the active and inactive calls. Unless noted, calls follow the shape of the dose curve; as a rule, active = well fitted curve in the direction sought with a large enough effect in the repeat runs; inconclusive = weak or mixed curves; inactive = no such curve, though single readings can be large; an effect the other way counts as inactive or inconclusive.

Columns and labels:
[1] = qHTS assay to identify aromatase inhibitors - cell viability counter screen (AID 743084); conditions: MCF-7 aro ERE viability, CellTiter-Fluor, 24 h; series mostly up to 70.3 µM;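 also: cells stimulated with testosterone during compound exposure; nearly all actives have a fitted effect of over 55% in size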; also: potency is read from the fitted curve at half-maximal effect
[2] = biological target: Aryl hydrocarbon receptor (Homo sapiens) (UniProt P35869); test: qHTS assay to identify small molecule that activate the aryl hydrocarbon receptor (AhR) signaling pathway (AID 743085); conditions: HepG2 AhR-luc (HG2L7.5c1), luciferase, 24 h; series mostly up to 70.3 µM; also: nearly all actives have a fitted effect of over 15% in size; also: potency is read from the fitted curve at half-maximal effect;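 as to activation: HG2L7.5c1 human HepG2 liver cells with stably integrated DRE-driven firefly reporter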
Aryl hydrocarbon receptor (Homo sapiens), sequence (P35869 whole entry, looked up): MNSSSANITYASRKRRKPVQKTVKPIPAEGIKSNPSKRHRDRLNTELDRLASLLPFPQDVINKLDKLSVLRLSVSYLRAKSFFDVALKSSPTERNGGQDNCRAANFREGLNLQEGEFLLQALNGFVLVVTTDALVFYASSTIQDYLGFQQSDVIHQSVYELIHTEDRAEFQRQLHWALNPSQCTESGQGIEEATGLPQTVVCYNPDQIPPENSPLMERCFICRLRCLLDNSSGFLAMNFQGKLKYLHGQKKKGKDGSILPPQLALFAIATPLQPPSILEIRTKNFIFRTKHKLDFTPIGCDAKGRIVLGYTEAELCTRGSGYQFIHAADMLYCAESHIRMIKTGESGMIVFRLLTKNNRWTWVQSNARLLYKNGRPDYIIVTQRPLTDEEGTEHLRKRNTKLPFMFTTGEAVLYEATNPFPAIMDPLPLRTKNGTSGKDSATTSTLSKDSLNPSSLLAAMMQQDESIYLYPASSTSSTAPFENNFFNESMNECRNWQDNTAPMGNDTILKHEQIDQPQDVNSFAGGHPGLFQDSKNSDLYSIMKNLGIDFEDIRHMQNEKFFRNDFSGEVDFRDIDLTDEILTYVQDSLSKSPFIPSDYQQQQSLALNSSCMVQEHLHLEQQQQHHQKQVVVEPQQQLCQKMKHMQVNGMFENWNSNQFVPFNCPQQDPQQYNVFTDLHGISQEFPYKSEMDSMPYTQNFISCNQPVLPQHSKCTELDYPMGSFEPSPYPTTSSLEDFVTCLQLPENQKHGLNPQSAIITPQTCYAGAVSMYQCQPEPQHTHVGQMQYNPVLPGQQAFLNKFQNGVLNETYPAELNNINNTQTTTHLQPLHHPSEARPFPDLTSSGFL
In short: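 HepG2 cells (HG2L7.5c1) stably carrying a firefly luciferase reporter driven by 20 dioxin responsive elements were exposed to compound for 24 h at 37C after a 5 h settling period; luminescence rise (ONE-Glo) indicated activation.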

[3] = qHTS assay to identify small molecule that activate the aryl hydrocarbon receptor (AhR) signaling pathway - cell viability counter screen (AID 743086); conditions: HepG2-AhR-luc viability, CellTiter-Fluor, 24 h; series mostly up to 70.3 µM; also: nearly all actives have a fitted effect of over 45% in size; also: potency is read from the fitted curve at half-maximal effect
In short: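 Cytotoxicity counter screen: CellTiter-Fluor signal (30 min, 37 C) in 4000 HepG2 cells/well carrying the DRE-luciferase reporter, following 24 h compound exposure at 37 C.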

[4] = biological target: Peroxisome proliferator-activated receptor gamma (Homo sapiens) (UniProt P37231); test: qHTS assay to identify small molecule agonists of the peroxisome proliferator-activated receptor gamma (PPARg) signaling pathway (AID 743094; active = well fitted activation curve with a large enough effect in the signal ratio in the repeat runs, not every such curve was filed as active; the % refers to the signal ratio); conditions: HEK293H PPARg-UAS-bla, beta-lactamase FRET ratio, 17 h; series mostly up to 57 µM
Peroxisome proliferator-activated receptor gamma (Homo sapiens), sequence (P37231 whole entry, looked up): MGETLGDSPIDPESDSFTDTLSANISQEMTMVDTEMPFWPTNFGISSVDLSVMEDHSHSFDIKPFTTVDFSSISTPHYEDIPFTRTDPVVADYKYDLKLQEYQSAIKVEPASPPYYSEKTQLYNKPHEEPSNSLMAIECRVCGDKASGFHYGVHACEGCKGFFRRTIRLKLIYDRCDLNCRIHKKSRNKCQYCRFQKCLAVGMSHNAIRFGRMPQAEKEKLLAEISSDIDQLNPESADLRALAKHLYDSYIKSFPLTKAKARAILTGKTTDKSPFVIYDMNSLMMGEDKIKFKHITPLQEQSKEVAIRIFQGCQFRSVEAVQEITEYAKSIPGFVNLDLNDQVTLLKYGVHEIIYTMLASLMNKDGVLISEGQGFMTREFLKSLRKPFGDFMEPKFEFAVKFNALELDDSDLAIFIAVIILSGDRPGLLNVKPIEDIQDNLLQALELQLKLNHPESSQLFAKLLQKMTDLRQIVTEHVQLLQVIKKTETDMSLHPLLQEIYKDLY
In short: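 Fluorescence-based beta-lactamase readout in HEK293H PPARg UAS-bla cells after 17 h compound exposure (37C) and 1 h B/G FRET substrate incubation at room temperature.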

[5] = biological target: Peroxisome proliferator-activated receptor gamma (Homo sapiens) (UniProt P37231); test: qHTS assay to identify small molecule antagonists of the peroxisome proliferator-activated receptor gamma (PPARg) signaling pathway (AID 743191; calls by dose curve; also: nearly all actives have a fitted effect of over 30% in size; also: potency is read from the fitted curve at half-maximal effect); conditions: HEK293H PPARg-UAS-bla, beta-lactamase ratio, antagonist, 17 h; series mostly up to 62.6 µM
In short: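 Beta-lactamase reporter under UAS control in HEK293H PPARg-bla cells; compound treatment 17 h at 37C. Read-out: fluorescence intensity after 1 h room-temperature incubation with LiveBLAzer B/G FRET substrate.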

[6] = qHTS assay to identify small molecule antagonists of the peroxisome proliferator-activated receptor gamma (PPARg) signaling pathway - cell viability counter screen (AID 743194); conditions: PPARg-bla HEK293H viability, CellTiter-Glo luminescence, 17 h, co-treated with 50 nM rosiglitazone; series mostly up to 62.6 µM; also: nearly all actives have a fitted effect of over 55% in size; also: potency is read from the fitted curve at half-maximal effect
In short: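 Viability was measured as CellTiter-Glo luminescence in GeneBLAzer PPARg UAS-bla HEK293H cells. These cells had been exposed 17 h at 37 C to compounds together with rosiglitazone at 50 nM final, with the beta-lactamase readout taken in the same wells.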

[7] = qHTS assay for small molecule agonists of the antioxidant response element (ARE) signaling pathway (AID 743202; active = well fitted activation curve with a large enough effect in the signal ratio in the repeat runs, not every such curve was filed as active; the % refers to the signal ratio; also: potency is read from the fitted curve at half-maximal effect); conditions: HepG2 ARE-bla reporter, beta-lactamase FRET, 16 h; series mostly up to 73.3 µM
In short: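 After 16 hours of compound treatment at 37 C, HepG2 cells with a stably integrated ARE-driven beta-lactamase reporter were loaded 2 hours at room temperature with LiveBLAzer B/G FRET substrate and fluorescence intensity measured.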

[8] = qHTS assay for small molecule agonists of the antioxidant response element (ARE) signaling pathway - cell viability counter screen (AID 743203; calls by dose curve; also: nearly all actives have a fitted effect of over 55% in size; also: potency is read from the fitted curve at half-maximal effect); conditions: ARE-bla HepG2 viability, CellTiter-Glo luminescence, 16 h; series mostly up to 73.3 µM
In short: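 Parallel cytotoxicity read-out for the ARE-bla screen: HepG2 reporter cells, 16 hrs with compounds, then CellTiter-Glo luminescence.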

[9] = qHTS assay for small molecule activators of the heat shock response signaling pathway - cell viability counter screen (AID 743209); conditions: HSE-bla HeLa viability, CellTiter-Glo luminescence, 5 h; series mostly up to 62.6 µM; also: nearly all actives have a fitted effect of over 50% in size; also: potency is read from the fitted curve at half-maximal effect
In short: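 To flag cytotoxic compounds, HSE-bla HeLa cells plated at 1500 cells/well were dosed for 5 h at 37 C, followed by the reporter FRET read and then CellTiter-Glo, with luminescence recorded 30 min after reagent addition.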

[10] = qHTS assay for small molecule activators of the heat shock response signaling pathway (AID 743210; active = well fitted activation curve with a large enough effect in the signal ratio in the repeat runs, with a control signal flat, not every such curve was filed as active; the % refers to the signal ratio); conditions: HeLa HSE-bla reporter, beta-lactamase ratio, 5 h; series mostly up to 62.6 µM
In short: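 Compound exposure lasted 5 h at 37 C in HeLa cells carrying a heat-shock-element-driven beta-lactamase reporter. Read-out: fluorescence intensity after 2.5 h room-temperature loading with LiveBLAzer B/G FRET substrate.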

SMILES	Potency [1]	Potency [2]	Potency [3]	Potency [4]	Potency [5]	Potency [6]	Potency [7]	Potency [8]	Potency [9]	outcome [10]
NC1CCCCC1	inactive	30.8 µM (active) and inactive	inactive	inactive	inactive	inactive	inactive	inactive	inactive	inactive
CCCCCCCC(=O)OCC(COC(=O)CCCCCCC)OC(=O)CCCCCCC	inactive	inactive	inactive	inactive	inactive	inactive	inactive	inactive	inactive	inactive
CCOc1ccc(NC(C)=O)cc1	inactive	inactive	inactive	inactive	inactive	inactive	inactive	inactive	inactive	inactive
NS(=O)(=O)O	inactive	inactive	inactive	inactive	inactive	inactive	inactive	inactive	inactive	inactive
O=S1(=O)OC(c2ccc(O)cc2)(c2ccc(O)cc2)c2ccccc21	27.3 µM (active)	inactive	24.3 µM (active)	inactive	inactive	inactive	inactive	inactive	inactive	inactive
O=C1O[C@H]([C@@H](O)CO)C(O)=C1O	inactive	inactive	inactive	inactive	inactive	inactive	inactive	inactive	inactive	–
CC1(C)S[C@@H]2[C@H](NC(=O)[C@H](N)c3ccccc3)C(=O)N2[C@H]1C(=O)O	inactive	inactive	inactive	inactive	inactive	inactive	inactive	inactive	inactive	–
CC12CCC(CC1)C(C)(C)O2	inactive	inactive	inactive	inactive	inactive	inactive	inactive	inactive	inactive	inactive
CN(C)CCOC(C)(c1ccccc1)c1ccccn1 (stereo unspecified)	inactive	inactive	inactive	inactive	inactive	inactive	inactive	inactive	inactive	inactive
CCN(Cc1c(F)cccc1Cl)c1c([N+](=O)[O-])cc(C(F)(F)F)cc1[N+](=O)[O-]	inactive	inactive	inactive	–	–	inactive	inactive	inactive	inactive	–
CCCCCCCCCCCCCCCC[N+](C)(C)Cc1ccccc1	26.6 µM (active) and 49.4 µM (active)	inactive	29.8 µM (active)	inactive	–	25.3 µM (active) and 17.7 µM (active) and 33.5 µM (active)	–	63.1 µM (active) and 49.4 µM (active) and 29.8 µM (active)	50.5 µM (active) and 44.4 µM (active) and 23.7 µM (active)	–
COc1ccc2c(c1)c(CC(=O)O)c(C)n2C(=O)c1ccc(Cl)cc1	inactive	inactive	inactive	–	–	inactive	inactive	inactive	inactive	inactive
CC(C)NCC(O)c1ccc(O)c(O)c1 (stereo unspecified)	inactive	inactive	inactive	–	–	inactive	inactive	inactive	inactive	–
NC(=O)c1cccnc1	inactive	inactive	inactive	inactive	inactive	inactive	inactive	inactive	inactive	inactive
Cc1c(C(=O)O)c(O)cc2c1C(=O)c1c(O)c([C@@H]3O[C@H](CO)[C@@H](O)[C@H](O)[C@H]3O)c(O)c(O)c1C2=O	29.8 µM (active) and 13.3 µM (active) and 24.3 µM (active)	inactive	26.6 µM (active) and 21.7 µM (active)	inactive	inactive	inactive	–	inactive	inactive	–
OC[C@H]1O[C@H](O[C@]2(CCl)O[C@H](CCl)[C@@H](O)[C@@H]2O)[C@H](O)[C@@H](O)[C@H]1Cl	inactive	inactive	inactive	–	–	inactive	inactive	inactive	inactive	inactive
O=CC(=O)c1ccccc1	inactive	inactive	inactive	inactive	–	inactive	inactive	inactive	–	–
Nc1c(N=Nc2ccc(-c3ccc(N=Nc4cc(S(=O)(=O)O)c5ccccc5c4N)cc3)cc2)cc(S(=O)(=O)O)c2ccccc12	13.3 µM (active) and 4.32 µM (active)	23.7 µM (active) and 24.3 µM (active)	21.1 µM (active) and 9.68 µM (active)	inactive	–	inactive	–	–	inactive	inactive
CCCCOC(=O)c1ccc(O)cc1	inactive	inactive	inactive	inactive	–	inactive	inactive	inactive	inactive	inactive
CCCCC1(COC(=O)CCC(=O)O)C(=O)N(c2ccccc2)N(c2ccccc2)C1=O	inactive	inactive	inactive	inactive	inactive	inactive	inactive	inactive	inactive	inactive
C=C(C)C(=O)OCC(C)O (stereo unspecified)	inactive	inactive	inactive	–	–	inactive	inactive	inactive	inactive	inactive
C=C1CC[C@H](O)C/C1=C\C=C1/CCC[C@]2(C)[C@@H]([C@H](C)CCCC(C)C)CC[C@@H]12	inactive	inactive	inactive	–	54.4 µM (active)	61.1 µM (active)	21.5 µM (active)	–	48.5 µM (active)	–
